Assay results as given in the supplement of paper PMC7156485.
± gives the standard deviation of the averaged measurements.

Assays:
Conditions in all cases: concentration: 10 µM; 24 h
[1] = system: HCC1569; assay: cell number relative to DMSO (% of DMSO); higher = more cells (less growth inhibition / toxicity)
In short: (§1)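 Treatment: HCC1569 and TDF cells, 800 per well in 384-well plates with RPMI and 10% FBS, were given compounds at 10 µM for 24 h at 37 °C, in triplicate. Readout: after 3.7% formaldehyde fixation, cells were stained with a rabbit anti-H1.0 antibody, an AlexaFluor 647 secondary and DAPI. Reported values are H1.0 nuclear intensity or cell number as percent of the plate control, taken as the median of replicates, with positional smoothing for HCC1569.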

[2] = system: TDF; assay: as above
In short: as §1

[3] = system: TDF; assay: H1.0 immunofluorescence intensity relative to DMSO (% of DMSO); higher = stronger H1.0 induction, active = 120 or more
In short: as §1

[4] = system: HCC1569; assay: H1.0 immunofluorescence intensity relative to DMSO (% of DMSO); higher = stronger H1.0 induction, active = 140 or more
In short: as §1
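Throughout, for H1.0 immunofluorescence intensity relative to DMSO: TDF is a line of transformed human dermal fibroblasts of mesenchymal origin.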
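Throughout, for cell number relative to DMSO: TDF denotes transformed human dermal fibroblasts of mesenchymal origin.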

Row | SMILES | cell number [1] | cell number [2] | H1.0 immunofluorescence intensity [3] | H1.0 immunofluorescence intensity [4]
1 | CC(N)C1CCC(C(=O)Nc2ccncc2)CC1.Cl.Cl.O (stereo not drawn) | 109 | 104 | 97.1 (inactive) | 102 (inactive)
2 | CCCCCCCCCCCCCCCCCC(=O)OC(CC(=O)O)C[N+](C)(C)C.[Cl-] (racemic) [DL-Stearoylcarnitine chloride] | 101 | 84.3 | 136 (active) | 114 (inactive)
3 | Cl.O=C(OCCN1CCOCC1)C1(c2ccccc2)CCCCC1 | 99.8 | 111 | 90.5 (inactive) | 94 (inactive)
4 | Cc1c(C)c2c(c(C)c1O)CCC(C)(COc1ccc(CC3SC(=O)NC3=O)cc1)O2 (stereo not drawn) [Troglitazone] | 99.8 | 93.8 | 101 (inactive) | 103 (inactive)
5 | CSc1cccc(Nc2ncc3cc(-c4c(Cl)cccc4Cl)c(=O)n(C)c3n2)c1 | 37.3 | 6.26 | 145 (active) | 150 (active)
6 | CCOC(=O)C1OC1C(=O)NC(CC(C)C)C(=O)NCCC(C)C (stereo not drawn) | 100 | 93.4 | 101 (inactive) | 97.9 (inactive)
7 | CCCCCCCCCCCCCCCC(=O)NC(CN1CCOCC1)C(O)c1ccccc1 (racemic) | 103 | 94.8 | 97.6 (inactive) | 102 (inactive)
8 | CC1=C(C(=O)O)N2C(=O)C(NC(=O)C(N)C3=CCC=CC3)C2SC1 (stereo not drawn) [Cephadrine] | 100 | 101 | 96.3 (inactive) | 88 (inactive)
9 | COC(=O)[C@@H](N)CSCC=C(C)CCC=C(C)CCC=C(C)C [S-Farnesyl-L-cysteine methylester] | 106 | 94.7 | 95.6 (inactive) | 103 (inactive)
10 | CCCCCCCCCCC1=C(C)C(=O)C(OC)=C(OC)C1=O [Decylubiquinone] | 101 | 89.2 | 94.8 (inactive) | 91.8 (inactive)
11 | O=C(C=Cc1ccc(O)cc1)c1ccc(O)cc1O [Isoliquiritigenin] | 96.3 | 99.6 | 89.2 (inactive) | 100 (inactive)
12 | Cc1ccccc1C=CC1=NCCN1.O=C(O)C(=O)O [Metrazoline oxalate] | 96.3 | 81 | 102 (inactive) | 124 (inactive)
13 | C=C1NC2(C(=O)COC(C)=O)C(CC3C4CCC5=CC(=O)C=CC5(C)C4C(O)CC32C)O1 (stereo not drawn) | 96.8 | 108 | 86 (inactive) | 101 (inactive)
14 | O=C(O)C1CCNCC1 [Isonipecotic acid] | 102 | 104 | 91.5 (inactive) | 91.2 (inactive)
15 | CNC(=O)C1OC(n2cnc3c(NCc4ccc(N)cc4)ncnc32)C(O)C1O (stereo not drawn) | 99.9 | 98.3 | 93.8 (inactive) | 90.6 (inactive)
16 | C=CC1CN2CCC1CC2C(O)c1ccnc2ccc(OC)cc12.C=CC1CN2CCC1CC2C(O)c1ccnc2ccc(OC)cc12.O=S(=O)(O)O (stereo not drawn) [Quinine sulfate] | 102 | 97.8 | 92.8 (inactive) | 100 (inactive)
17 | CCOC([O-])=Nc1c[n+](N2CCOCC2)no1 [Molsidomine] | 106 ± 1.7 | 96.4 ± 7.5 | 101 (inactive) | 94 (inactive)
18 | C=C1C(=O)C23C(O)C1CCC2C12COC3(O)C(O)C1C(C)(C)CCC2O (stereo not drawn) [Oridonin] | 80.4 | 110 | 93 (inactive) | 111 (inactive)
19 | CN1CCN2c3ccccc3Cc3ccccc3C2C1.Cl (stereo not drawn) [Mianserin.HCl] | 107 | 112 | 101 (inactive) | 96.2 (inactive)

Row | SMILES | cell number [1] | cell number [2] | H1.0 immunofluorescence intensity [3] | H1.0 immunofluorescence intensity [4]
20 | CC(CCc1ccc(O)cc1)NCCc1ccc(O)c(O)c1.Cl (stereo not drawn) [Dobutamine hydrochloride] | 101 | 95.7 | 85.4 (inactive) | 91 (inactive)
21 | CN1CCN(CCC=C2c3ccccc3Sc3ccc(S(=O)(=O)N(C)C)cc32)CC1.Cl [Thiothixene hydrochloride] | 95 | 107 | 98.5 (inactive) | 96.8 (inactive)
22 | CC[C@@]1(O)C(=O)OCc2c1cc1n(c2=O)Cc2cc3c(CN(C)C)c(O)ccc3nc2-1 | 61.3 | 26.3 | 129 (active) | 142 (active)
23 | CN1CCN(CC(=O)N2c3ccccc3C(=O)Nc3cccnc32)CC1.Cl.Cl [Pirenzepine.2HCl] | 101 | 106 | 90.5 (inactive) | 106 (inactive)
24 | COc1ccc(-c2coc3cc(O)cc(O)c3c2=O)cc1 [Biochanin A] | 106 | 97.4 | 93.9 (inactive) | 90.6 (inactive)
25 | CCCCCCCCCCCCCCCC(O)C(CO)NC(=O)CCCCCCC (stereo not drawn) [C8 Dihydroceramide] | 100 | 104 | 97.1 (inactive) | 108 (inactive)
26 | CC1(NC(=O)CBr)CCC(C(C)(C)NCC(O)COc2cccc3[nH]ccc23)CC1 (racemic) | 95.8 | 98.3 | 93.2 (inactive) | 103 (inactive)
27 | CCCCCCCCCC(=O)OCC(CO)OC(=O)CCCCCCCCC (stereo not drawn) [1,2-Didecanoyl-glycerol (10:0)] | 102 | 98.8 | 98.3 (inactive) | 101 (inactive)
28 | CCCCCCCC(=O)c1c(O)cc(O)cc1CC(=O)OCC [ethyl (3,5-dihydroxy-2-octanoylphenyl)acetate] | 104 | 106 | 96.7 (inactive) | 121 (inactive)
29 | COc1cc(C(=O)OC2CC3CCC2(C)C3(C)C)ccc1O (stereo not drawn) [Tschimganine] | 101 | 103 | 99.6 (inactive) | 88.3 (inactive)
30 | N[C@@H](CC(=O)O)C(=O)O [L-Aspartic acid] | 104 | 108 | 88.5 (inactive) | 93.2 (inactive)
31 | C[N+](C)(C)CCO.[Cl-] [2-hydroxy-N,N,N-trimethylethanaminium chloride] | 101 | 107 | 94.9 (inactive) | 99.5 (inactive)
32 | CC1CCc2c(N3CCC(O)CC3)c(F)cc3c(=O)c(C(=O)O)cn1c23 (stereo not drawn) [Nadifloxacin] | 107 | 89.2 | 98.7 (inactive) | 101 (inactive)
33 | CC(C)(C)C1(O)CCN2CC3c4ccccc4CCc4cccc(c43)C2C1.Cl (racemic) | 105 | 111 | 88.7 (inactive) | 91 (inactive)
34 | C[N+](C)(C)CCOC(=O)CCC(=O)OCC[N+](C)(C)C.[Cl-].[Cl-] [Succinylcholine chloride] | 100 | 113 | 95.5 (inactive) | 84.7 (inactive)
35 | NC(N)=NCc1cccc(I)c1.NC(N)=NCc1cccc(I)c1.O=S(=O)(O)O [m-Iodobenzylguanidine hemisulfate] | 109 | 98.8 | 98.1 (inactive) | 98.4 (inactive)
36 | Nc1nc(N)c2nc(-c3ccccc3)c(N)nc2n1 [Triamterene] | 98.6 | 112 | 85.8 (inactive) | 102 (inactive)
37 | CCCCCC(=O)C=CC=CCC=CCC=CCCCC(=O)O [15-Ketoeicosatetraenoic acid] | 99.5 | 102 | 94 (inactive) | 86.9 (inactive)
